Test [1] is described as follows: qHTS RealTime-Glo MT Cell Viability Assay in HepG2 cells - 40 hour (AID 1224870). Note: nearly all actives have a fitted effect of over 50% in size. Note: potency is the fitted concentration of half-maximal effect. In outline: (§1)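 HepG2 cells (600/well) mixed with RealTime-Glo MT reagent, settled 5 h at 37 C/5% CO2 before compound addition. Nonlytic NanoLuc luminescence from viable-cell prosubstrate reduction read repeatedly during 40 h treatment at 37 C.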
Test [2] can be described thus: A CellTox Green Cytotoxicity Assay to monitor cytotoxicity in HEK293 cells - 40 hour (AID 1224871). Note: nearly all actives have a fitted effect of over 45% in size. Note: potency is the fitted concentration of half-maximal effect. In outline: (§2)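 Tox21 screen in HEK293: membrane-impermeant cyanine dye fluoresces on binding dead-cell DNA; compound pinned 5 h post-seeding, plates held at 37 C, signal read repeatedly through 40 h.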
Test [3] in a line: qHTS RealTime-Glo MT Cell Viability Assay in HEK293 cells - 16 hour (AID 1224872). Note: nearly all actives have a fitted effect of over 50% in size. Note: potency is the fitted concentration of half-maximal effect. In outline: (§3)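 Reads taken at 0, 8, 16, 24, 32 and 40 h from the same wells. HEK293 cells (600/well) carried RealTime-Glo reagents from seeding, with compound added after a 5 h settle at 37 C.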
Test [4] can be described thus: qHTS RealTime-Glo MT Cell Viability Assay in HEK293 cells - 40 hour (AID 1224874). Note: nearly all actives have a fitted effect of over 50% in size. Note: potency is the fitted concentration of half-maximal effect. Conditions: RealTime-Glo luminescence; max response: active compounds read low. In outline:
(§4)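 HEK293 + NanoLuc + prosubstrate, 600 cells/well; 5 h, 37 C/5% CO2; compound 23 nL in DMSO by pintool; 37 C; luminescence read at 0, 8, 16, 24, 32 and 40 h time points.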
(qHTS replaces the single test concentration by a dilution series.)

Test [5] is described as follows: A CellTox Green Cytotoxicity Assay to monitor cytotoxicity in HEK293 cells - 24 hour (AID 1224875). Note: nearly all actives have a fitted effect of over 45% in size. Note: potency is the fitted concentration of half-maximal effect. In outline: as §2
Test [6] can be described thus: A CellTox Green Cytotoxicity Assay to monitor cytotoxicity in HepG2 cells - 16 hour (AID 1224876). Note: nearly all actives have a fitted effect of over 45% in size. Note: potency is the fitted concentration of half-maximal effect. The essentials: (§5)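 Measurements at 0, 8, 16, 24, 32 and 40 h of treatment captured CellTox Green fluorescence in HepG2 cells that had been co-plated with reagent and preincubated 5 h at 37 C/5% CO2.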
The nature of test [7]: A CellTox Green Cytotoxicity Assay to monitor cytotoxicity in HepG2 cells - 40 hour (AID 1224879). Note: nearly all actives have a fitted effect of over 40% in size. In outline:
as §5

The nature of test [8]: qHTS RealTime-Glo MT Cell Viability Assay in HEK293 cells - 0 hour (AID 1224880). Note: top concentration of the series differs between compounds; nearly all actives have a fitted effect of over 45% in size. In outline:
as §4

Test [9] can be described thus: A CellTox Green Cytotoxicity Assay to monitor cytotoxicity in HEK293 cells - 32 hour (AID 1224881). Note: nearly all actives have a fitted effect of over 40% in size. Note: potency is the fitted concentration of half-maximal effect. The essentials:
as §2

Test [10] in a line: A CellTox Green Cytotoxicity Assay to monitor cytotoxicity in HepG2 cells - 0 hour (AID 1224882). Note: nearly all actives have a fitted effect of over 35% in size. In outline:
as §5

Test [11] in a line: A CellTox Green Cytotoxicity Assay to monitor cytotoxicity in HepG2 cells - 32 hour (AID 1224883). Note: nearly all actives have a fitted effect of over 50% in size. Note: potency is the fitted concentration of half-maximal effect. In outline:
as §5

A short description of test [12]: A CellTox Green Cytotoxicity Assay to monitor cytotoxicity in HEK293 cells - 8 hour (AID 1224884). Note: nearly all actives have a fitted effect of over 35% in size. In outline: as §2
A short description of test [13]: qHTS RealTime-Glo MT Cell Viability Assay in HepG2 cells - 16 hour (AID 1224885). Note: nearly all actives have a fitted effect of over 50% in size. In outline:
(§6)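 HepG2 suspension premixed with RealTime-Glo reagents is plated at 600 cells per well and left 5 h at 37 C/5% CO2. Compounds in DMSO then go in, and bioluminescence reflecting viable cell number is recorded over 40 h.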

Test [14] in a line: qHTS RealTime-Glo MT Cell Viability Assay in HEK293 cells - 24 hour (AID 1224886). Note: nearly all actives have a fitted effect of over 50% in size. Note: potency is the fitted concentration of half-maximal effect. The essentials:
as §3

Test [15] is described as follows: qHTS RealTime-Glo MT Cell Viability Assay in HEK293 cells - 8 hour (AID 1224887). Note: nearly all actives have a fitted effect of over 50% in size. Note: potency is the fitted concentration of half-maximal effect. In outline: as §4
Test [16] is described as follows: A CellTox Green Cytotoxicity Assay to monitor cytotoxicity in HEK293 cells - 16 hour (AID 1224888). Note: nearly all actives have a fitted effect of over 35% in size. In outline:
as §2

The nature of test [17]: qHTS RealTime-Glo MT Cell Viability Assay in HepG2 cells - 0 hour (AID 1224889). Note: nearly all actives have a fitted effect of over 50% in size. In outline: as §6
Test [18] in a line: qHTS RealTime-Glo MT Cell Viability Assay in HepG2 cells - 32 hour (AID 1224877). Note: nearly all actives have a fitted effect of over 55% in size. Note: potency is the fitted concentration of half-maximal effect. In outline:
as §6

Test [19] is described as follows: A CellTox Green Cytotoxicity Assay to monitor cytotoxicity in HepG2 cells - 24 hour (AID 1224878). Note: nearly all actives have a fitted effect of over 45% in size. Note: potency is the fitted concentration of half-maximal effect. The essentials:
as §5

Test [20] can be described thus: qHTS RealTime-Glo MT Cell Viability Assay in HepG2 cells - 8 hour (AID 1224873). Note: nearly all actives have a fitted effect of over 55% in size. In outline:
as §1

Unmarked numbers belong to inactive results. Inconclusive results are not listed. Active and inactive are the calls of the source. Calls come from the whole dose curve; as a rule, active = well fitted curve in the direction sought with a large enough effect in the repeat runs; inconclusive = weak or mixed curves; inactive = no such curve, though single readings can be large; an effect the other way counts as inactive or inconclusive.
% is set by controls: 0 for no effect and ±100 for the full control effect.

`CC1(C)S[C@@H]2[C@H](NC(=O)C(c3ccccc3)S(=O)(=O)O)C(=O)N2[C@H]1C(=O)O` (stereo partly drawn): the Potency entry in test [1], in [2], in test [3], in test [5], in test [6] and in test [7] was “inactive” in each case. The Potency result in [8], in [9], in test [10], in [11], in [12] and in test [13] was “inactive” in each case. In addition, the Potency entry in test [14], in test [15], in test [16] and in test [17] was “inactive” throughout. Also, the max response in test [4] was 0.0341%.

As for `O=C1c2ccccc2C(=O)C1(O)O`, the Potency result in [1], in [2], in test [3], in test [5], in test [6] and in [18] was “inactive” in each case. For the same compound, the Potency entry in test [19], in test [8], in [9], in [10], in test [12] and in test [13] was “inactive” each time. Also, the Potency result in test [14], in [15], in [16] and in [17] was “inactive” in each case. Further, in test [4], the max response is -22.4%.

In the case of `C[C@H]1c2cccc(O)c2C(O)=C2C(=O)[C@]3(O)C(O)=C(C(N)=O)C(=O)[C@@H](N(C)C)[C@@H]3[C@@H](O)[C@@H]21`, the Potency result in test [1], in test [2], in [3], in [5], in test [6] and in test [18] was “inactive” each time. The Potency entry in test [19], in test [8], in [9], in test [10], in [11] and in test [12] was “inactive” each time. Further, the Potency entry in test [13], in test [14], in test [15] and in [16] was “inactive” each time. In addition, in test [4], the max response was 0.751%.

As for `Cc1cc(C)c(N)cc1C`, the Potency entry in [1], in test [2], in [3], in test [5], in test [6] and in test [19] was “inactive” in each case. Further, the Potency result in [8], in test [10], in test [11], in [13], in test [14] and in test [15] was “inactive” throughout. Further, the Potency entry in test [16] and in test [17] was “inactive” each time. In [4], the max response was 1.12%.

As for `COc1cc(C(=O)NCCCCCC(=O)O)cc(OC)c1OC`, the Potency result in test [1], in [2], in test [20], in [5], in test [6] and in test [18] was “inactive” each time. The Potency entry in test [19], in test [7], in test [8], in test [9], in test [10] and in test [11] was “inactive” throughout. The Potency entry in test [12], in [13], in test [14], in [15], in test [16] and in test [17] was “inactive” throughout. In [4], the max response was 1.12%.

`CCN(CC)CCNC(=O)COc1ccc(OC)cc1`: the Potency result in test [1], in [2], in test [20], in [5], in [6] and in test [18] was “inactive” each time. The Potency result in [19], in test [7], in test [8], in [9], in [10] and in test [11] was “inactive” in each case. Also, the Potency result in test [12], in test [13], in test [14], in [15], in [16] and in test [17] was “inactive” in each case. Further, the max response in [4] was 13.7%.

Take `COc1cc(Nc2c(C#N)cnc3cc(OCCCN4CCN(C)CC4)c(OC)cc23)c(Cl)cc1Cl`: the Potency in test [1] was 23.9 µM (active); in test [2] it was 21.3 µM (active); in test [3], 19 µM (active); in [4] it was 7.56 µM (active); in [5] it was 21.3 µM (active); in test [6], 23.9 µM (active). Also, the Potency in test [18] is 21.3 µM (active); in test [19], 16.9 µM (active); in [9] it was 21.3 µM (active); in test [11] it was 9.52 µM (active); in [14] it was 9.52 µM (active); in test [15] it was 23.9 µM (active). Moreover, the Potency entry in [8], in [10], in test [12] and in test [16] was “inactive” in each case.

On to `CCCCCC#CC(=O)OC`, for which the Potency entry in test [1], in test [2], in test [3], in test [5], in [6] and in [18] was “inactive” each time. The Potency entry in test [19], in test [7], in test [8], in test [9], in [10] and in test [11] was “inactive” throughout. Further, the Potency result in test [12], in test [13], in [15], in test [16] and in test [17] was “inactive” throughout.

As for `CCCCN(CCN(CCCC)C(=O)N1CCOCC1)C(=O)N1CCOCC1`, the Potency result in [1], in [2], in test [20], in [5], in [6] and in test [18] was “inactive” in each case. Further, the Potency result in test [19], in [7], in test [8], in [9], in [10] and in test [11] was “inactive” throughout. For the same compound, the Potency result in test [12], in test [13], in [14], in test [15] and in [16] was “inactive” in each case. The max response in [4] is -14%.

Regarding `CC[C@]1(O)C[C@H]2CN(CCc3c([nH]c4ccccc34)[C@@](C(=O)OC)(c3cc4c(cc3OC)N(C=O)[C@H]3[C@@](O)(C(=O)OC)[C@H](OC(C)=O)[C@]5(CC)C=CCN6CC[C@]43[C@@H]65)C2)C1`, the Potency result in test [1], in test [2], in test [3], in [5], in test [6] and in test [18] was “inactive” in each case. In addition, the Potency entry in test [19], in [8], in test [9], in test [10], in test [12] and in test [13] was “inactive” throughout. Besides, the Potency result in test [15], in test [16] and in test [17] was “inactive” throughout. The Potency in [4] is 0.0012 µM (active).

For `C=CC(=O)[O-].C=CC(=O)[O-].[Zn+2]`, the Potency result in test [1], in test [2], in [20], in test [5], in [6] and in [18] was “inactive” in each case. In addition, the Potency result in test [19], in test [7], in test [8], in test [9], in [10] and in [11] was “inactive” throughout. Besides, the Potency entry in test [12], in test [13], in test [14], in test [15], in test [16] and in test [17] was “inactive” throughout. Further, the max response in [4] was 0.547%.

Take `O=C(Cn1ccnc1[N+](=O)[O-])NCCO`: the Potency entry in test [1], in test [2], in [20], in [5], in [6] and in [18] was “inactive” each time. For the same compound, the Potency result in test [19], in test [7], in test [8], in [9], in [10] and in test [11] was “inactive” throughout. For the same compound, the Potency entry in [12], in test [13], in test [14], in test [15], in [16] and in test [17] was “inactive” throughout. Further, the max response in test [4] was 4.23%.

`O=C1CCCCCCCCCCOCCCCO1`: the Potency entry in test [1], in test [3], in test [6], in [19], in [7] and in test [8] was “inactive” each time. In addition, the Potency result in test [10], in test [11], in test [12], in [13], in test [14] and in test [15] was “inactive” in each case. Moreover, the Potency result in test [16] and in [17] was “inactive” each time. For the same compound, the Potency in test [2], in test [5] and in [9] was 49 µM (active) each time. Also, in [4], the max response is -14.4%.

As to `CC1(C)O[C@@H]2C[C@H]3[C@@H]4C[C@H](F)C5=CC(=O)C=C[C@]5(C)[C@H]4[C@@H](O)C[C@]3(C)[C@]2(C(=O)CO)O1`, the Potency entry in test [1], in test [2], in test [20], in test [5], in test [6] and in test [18] was “inactive” each time. Besides, the Potency entry in test [19], in test [7], in [9], in test [10], in [11] and in test [13] was “inactive” throughout. Besides, the Potency entry in test [14], in test [15] and in test [16] was “inactive” in each case. Besides, in test [4], the max response is -1.56%.
